Bioassay records (PubChem BioAssay)
Shown are actives, neighbours in structure and some others; about 21% of the full set was active somewhere.
Pf growth 96h = P. falciparum growth inhibition at 96 hour, primary screen for plastid delayed-death inhibitors | P. falciparum luciferase reporter growth, 96 h | 6.9% of 320,000 active | Potency, µM (top dose mostly 28.7 µM), inactives show top-dose activity change, negative = inhibition, hits mostly inhibitors; active = well fitted inhibition curve with a large enough effect; inconclusive = small, poorly fitted or top-dose-only effect, or another doubt; inactive = no such curve, though single readings can be large or run the other way; also: potency is read from the fitted curve at half-maximal effect; % is scaled to controls: 0 for no effect and ±100 for the full control effect
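Compounds incubated with erythrocytes infected by luciferase-expressing P. falciparum (2% hematocrit, 0.05% parasitemia final) for 96 hours, 37 C in 5% CO2. Growth inhibition scored as decreased luciferase luminescence.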
Shiga inhibitor = inhibitors of Shiga toxin in Vero cells | AID 2315 | inhibition, % at 38.7 µM | Vero cells, Shiga toxin protein synthesis inhibition reporter | 9.2% of 290,000 active; in the data active = inhibition mostly above about 28%, no sharp cut-off; inactive = mostly below about 43%; also: 0% is about no effect
SARS PLpro yeast = inhibitors of SARS-CoV papain-like protease in yeast. S. cerevisiae expressing SARS-CoV PLpro, growth rescue. Potency, µM (highest dose often 32.9 µM), inactives show top-dose activity, positive = growth rescue, hits mostly activators. 0.19% of 330,000 active. AID 485353; also: potency is read from the fitted curve at half-maximal effect; 0% is about no effect; nearly all actives have a fitted effect of over 55% in size
CHX counter = counter-screen for Shiga toxin inhibitors: cycloheximide protein synthesis inhibition | cell reporter, cycloheximide protein synthesis inhibition counterscreen | max response, % | 12% of 300,000 active | AID 2314; in the data active = max response mostly above about 13%, no sharp cut-off; inactive = mostly below about 14%; also: read at 38.3 µM for the half of the compounds with a filed dose; 0% is about no effect
Pf growth 48h = inhibits P. falciparum growth in the first generation, 48 h; P. falciparum luciferase growth in erythrocytes, 48 h; Potency, µM (doses to about 28.7 µM), for the others: at the highest dose activity change, negative = inhibition, most hits filed as inhibitors; 5.9% of 310,000 active; AID 504832; active = well fitted inhibition curve with a large enough effect; inconclusive = small, poorly fitted or top-dose-only effect, or another doubt; inactive = no such curve, though single readings can be large or run the other way; also: potency is read from the fitted curve at half-maximal effect; % is scaled to controls: 0 for no effect and ±100 for the full control effect
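Here the parasites carry a stable luciferase gene and grow inside erythrocytes in Albumax-based RPMI medium with compound for one erythrocytic cycle. Activity is scored as loss of luminescent signal.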
NS1 inh = blocks influenza NS1 protein function. Potency, µM (titrated, usually from 46.1 µM), inactives show top-dose activity, positive = more growth. 0.4% of 270,000 active; also: potency is read from the fitted curve at half-maximal effect; actives are rising curves; nearly all actives have a fitted effect of over 50% in size
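OD600 was taken as the measure of yeast growth restored by compound in an NS1-expressing S. cerevisiae strain. Cells had been washed out of glucose medium and diluted 1:100 into galactose -URA medium, pH 6.0.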
Numbers without * were called inactive; ? = inconclusive; / = no result given; + = active, no number. Unless noted, calls follow the shape of the full dose curve.

SMILES	Pf growth 96h	Shiga inhibitor	SARS PLpro yeast	CHX counter	Pf growth 48h	NS1 inh
Cc1onc(-c2ccc(Cl)cc2)c1-c1ccnc(SCC(=O)Nc2cc(Cl)cc(Cl)c2)n1	?	5	0%	1	?	14%
COc1cc(OC)cc(-c2c(-c3ccc(F)cc3)c3cc(-c4cnc(OC)nc4)ccc3n2C)c1	4.7µM*	/	-2%	/	4.1µM*	/
CCN(Cc1cc(=O)oc2cc(C)ccc12)c1ccccc1	?	3	14%	11	?	14%
CCOC(=O)[C@H]1[C@H]2COc3ccc(Cl)cc3[C@@H]2N2C(=O)c3ccc(F)cc3NC(=O)[C@@]12C	?	/	6%	/	12µM*	/
O=[N+]([O-])c1ccc(CNCCc2ccccc2)cc1	13µM*	/	2%	2	20%	-2%
Cc1cccc(NC(=O)CN(C)S(=O)(=O)c2cccs2)c1	/	101*	-4%	15*	39%	-9%
O=C(Nc1ccccc1)c1nn(-c2ccccc2)c(=O)cc1C(F)(F)F	?	-2	0%	4	31%	1%
C[N+](C)(C)CC(=O)Nc1ccc(Cl)cc1C(=O)c1ccccc1	20%	19	0%	-1	12µM*	/
Cc1nc(SCc2ccc(F)cc2)c2oc3ccccc3c2n1	-13%	1	0%	1	-5%	3%
CCOc1ccccc1OCCCC(=O)Nc1cc(S(=O)(=O)N2CCOCC2)ccc1OC	/	/	4%	/	/	/
CCOc1ccc(C2=NNC(c3cccs3)=Nc3ccc(OCC)cc32)cc1	?	30*	-8%	4	/	5%
Cc1nc2ccc(NS(=O)(=O)c3ccc(F)c(C)c3)cc2[nH]1	58%	-10	-5%	-1	-8%	?
Cc1cccc(N2CCN(c3ccc4cc(S(=O)(=O)N5CCCCC5)ccc4n3)CC2C)c1 (stereo not given)	10µM*	-8	12%	-6	?	4%
O=C(CN1C(=O)c2ccccc2S1(=O)=O)NCc1cccs1	54%	-15	3%	8	25%	-1%
CN(CC(=O)Nc1ccc(S(=O)(=O)N2CCCC2)cc1)CC(=O)Nc1ccc(F)c(F)c1F	?	-3	-1%	9	10µM*	/
Cc1cccc(-n2ccc(=O)c(C(=O)Nc3ccc(S(=O)(=O)N4CCOCC4)cc3)n2)c1	12µM*	-9	12%	10	-29%	10%
CCN(CC)C(=O)COc1ccc2c3c(c(=O)oc2c1)CCCC3	174%	7	5%	11	?	9%
Cc1cccc(NC(=O)CSCC(=O)Nc2ccc(S(=O)(=O)N3CCCC3)cc2)c1	-17%	/	-1%	/	-19%	/
CC(=O)c1ccccc1NCC(=O)Nc1ccc(C)cc1	?	61*	-2%	30*	11%	-41%
Cc1ccc(-c2nnc(NC3CCCC3)s2)cc1	-6%	53*	-2%	54*	200%	-2%
CC1Cc2ccccc2N1C(=O)COC(=O)/C=C/c1ccc(F)cc1 (stereo not given)	38%	/	14%	/	9%	/
c1ccc(-c2nnc(C(c3ccccc3)c3ccccc3)o2)cc1	7.4µM*	37	9%	5	?	-2%
CCC(C)(C)NC(=O)c1ccc2c(c1)OCCO2	45%	45	0%	16*	36%	/
CN(CCCN1CCCCC1)C(=O)c1cc(COc2ccc(F)cc2F)on1	-14%	16	-2%	-2	?	-6%
S=C(NCc1ccncc1)Nc1ccc(Cl)cc1Cl	23%	3	0%	8	-35%	1%
SMILES	Pf growth 96h	Shiga inhibitor	SARS PLpro yeast	CHX counter	Pf growth 48h	NS1 inh
Cc1cc2c(nc1C)CCCN2C[C@@H](C)O/N=C1/[C@H]2CCn3c(=O)n(-c4ccccc4)c(=O)n3[C@H]2[C@H](O)[C@@H]2O[C@H]12	13µM*	-8	5%	-3	?	4%
Cc1[nH]c2ccccc2c1C(=O)COC(=O)C1CC(=O)N(Cc2ccccc2)C1 (stereo not given)	/	14	2%	7	-3%	-3%
Cc1ccc(S(=O)(=O)N2CCN(Cc3nnc(-c4c(-c5ccccc5)noc4C)o3)CC2)cc1	?	/	1%	/	?	/
COc1ccc(-c2c(-c3cc(OC)cc(OC)c3)n(C)c3ccc(-c4ccc(S(N)(=O)=O)cc4)cc23)cc1	?	/	-1%	/	13µM*	/
O=C(NNc1ccccc1[N+](=O)[O-])Nc1ccc(Cl)c(Cl)c1	?	16*	-19%	17	-5%	-47%
Cc1noc(C)c1COC(=O)CCN1c2ccccc2Sc2ccccc21	12µM*	-8	-5%	2	?	3%
CC1CC(=O)c2cnc(Nc3cccc(C(F)(F)F)c3)nc2C1 (stereo not given)	127%	64	3%	18	7%	15%
Nc1ccc(-c2cc3ccccc3oc2=O)cc1	?	-14	-1%	-6	?	-9%
CCCCn1c(N)c(N(CCOC)C(=O)C2CC(=O)N(Cc3ccco3)C2)c(=O)[nH]c1=O (stereo not given)	-3%	/	-3%	/	?	/
CC(C)n1cc(/C=C2\NC(=O)N(c3cccc(Cl)c3)C2=O)c2ccccc21	?	-12	-2%	8	/	3%
Cc1ccc(C)c(N2CCN(c3ccc4cc(S(=O)(=O)N5CCCCC5)ccc4n3)CC2)c1	9.3µM*	-5	4%	11	1%	5%
NNc1nc2c(Cl)ccc(Cl)c2s1	?	-3	-25%	-1	3%	2%
Cc1nn(-c2ccccc2)c(N2CCCC2)c1/C=N/Nc1ccc(S(=O)(=O)Nc2ccccc2)cc1[N+](=O)[O-]	?	7	1%	-3	3.3µM*	18%
Cc1ccc(NC(=O)CN2C(=O)CSc3ccc(S(=O)(=O)N4CCCCC4)cc32)cc1	-1%	-2	12%	11	?	18%
CC(C)C(=O)OCC(=O)[C@@]12OC(C3CCCCC3)O[C@@H]1CC1C3CCC4=CC(=O)C=C[C@]4(C)C3[C@@H](O)C[C@@]12C (stereo not given in full)	0.76µM*	/	/	/	0.67µM*	/
N#Cc1nc(Cc2ccccc2)oc1NCc1ccccc1Cl	/	41*	-27%	48*	?	-227%
CCCCn1c(N)c(N(CCOC)C(=O)C2CCN(c3ncnc4sc(C)c(C)c34)CC2)c(=O)[nH]c1=O	12µM*	/	-2%	/	12µM*	/
C[N+](C)(C)Cc1ccccc1	1µM*	-9	1%	-1	?	-5%
O=c1c2ccccc2nnn1CCN1CCOCC1	40%	10	1%	-2	29%	-1%
O=C(Nc1ccc(-c2ccc3nncn3n2)cc1)c1ccc(Br)o1	?	9	0%	2	?	/
CCCn1cc2c3c(cccc31)C1CC(C)CN(C)C1C2 (stereo not given)	12µM*	18	5%	7	?	-3%
C/C(CC(=O)Nc1ccc(F)cc1)=N\NC(=O)Cc1csc(N)n1	-20%	-2	-3%	-2	2%	11%
CN(CCCC1CCCC1)C(=O)c1cc(COc2c(F)cccc2F)on1	?	-5	-4%	-3	0%	-1%
NS(=O)(=O)c1ccc(CCNC(=O)c2ccc(Cn3c(=O)[nH]c4ccccc4c3=O)cc2)cc1	?	-3	2%	1	3%	/
